Compound activity (PubChem BioAssay)
TDP1 cell noCPT: qHTS for Inhibitors of human tyrosyl-DNA phosphodiesterase 1 (TDP1): qHTS in cells in absence of CPT. DT40 Tdp1-/- hTDP1 cells, no CPT, ATP luminescence, 48 h. Potency, µM (highest dose often 46.2 µM), for inactives: top-dose activity change, negative = growth inhibition, most hits filed as inhibitors. 15% of 420,000 active; note: potency is the fitted concentration of half-maximal effect; % is set by controls: 0 for no effect and ±100 for the full control effect; nearly all actives have a fitted effect of over 55% in size
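Growth kinetics read by CellTiter-Glo luminescence after ≥48 hr at 37 °C. Cells: DT40 Tdp1-/- stably carrying human TDP1, 400 per well, compound exposure in the absence of CPT (DMSO vehicle).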
SW480 rerep: inducers of DNA re-replication in SW480 colon cancer cells | 1.8% of 340,000 active | Potency, µM (titrated, usually from 46.1 µM), inactives show at the top dose re-replication activation, usual class: activators | SW480 DNA re-replication, Hoechst DNA content imaging, 48 h; note: potency is the fitted concentration of half-maximal effect; % of control where 0% means no effect; nearly all actives have a fitted effect of over 55% in size
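First, 250 cells per well were seeded. Next, compound or vehicle (23 nL) was pinned in, plates sat 48 hr at 37 C. Finally Hoechst was added for 40 min before fluorescence scanning.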
DT40 TDP1 CPT: growth inhibition of DT40 Tdp1-/-;hTDP1 cells with camptothecin (screen for TDP1 inhibitors) | chicken DT40 Tdp1-/-;hTDP1 cells + 20 nM CPT, ATP luminescence, 48 h | Potency, µM (doses to about 46.2 µM), for the others: at the top dose activity change, negative = growth inhibition, actives largely listed as inhibitors | 12% of 420,000 active; note: potency is the fitted concentration of half-maximal effect; % is set by controls: 0 for no effect and ±100 for the full control effect; nearly all actives have a fitted effect of over 55% in size
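Chicken DT40 Tdp1-/- cells complemented with human TDP1, 400 cells/well, exposed to compounds plus 20 nM camptothecin for at least 48 h at 37 C; viability read as ATP content by CellTiter-Glo luminescence.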
IL-1B inflam inh: inflammasome signaling inhibition, IL-1 beta readout; 4.7% of 360,000 active; activity change, % at 57.5 µM; THP-1 LPS/ATP IL-1B secretion, AlphaLISA, 16 h; hits give low values; in the data active = activity change below about -50%; inconclusive = mostly about -30% to -49%; note: % is set by controls: 0 for no effect and ±100 for the full control effect
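THP-1 cells pretreated 1 hr with compounds (up to 57.5 uM final), then stimulated with LPS (250 ng/mL final) plus ATP (1.25 mM final); secreted IL-1B measured by AlphaLISA after 16 hr, decreased signal indicating inhibition.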
MCF10A rereplic: inducers of DNA re-replication in MCF 10A breast cells. MCF 10A DNA re-replication, Hoechst nuclear intensity, 48 h. Potency, µM (series often up to 46.1 µM), inactives show at the highest dose activity, positive = re-replication, most hits filed as activators. 2.9% of 350,000 active. AID 624296; note: potency is the fitted concentration of half-maximal effect; % of control where 0% means no effect; nearly all actives have a fitted effect of over 50% in size
Chronic BCR inh: blocks chronic active B-cell receptor signaling; ABC-DLBCL IkBa-CBG/CBR reporter, luminescence ratio, 4 h; Potency, µM (doses to about 46.1 µM), without a hit: top-dose activity change, negative = inhibition, hits mostly inhibitors; 0.05% of 340,000 active; AID 493014; active = well fitted inhibition curve with a large enough effect in the signal ratio, with a control signal flat, not every such curve was filed as active; inconclusive = small, poorly fitted or top-dose-only effect, or effect the other way, or a change in a side signal; the % refers to the signal ratio;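 note: potency is the fitted concentration of half-maximal effect; plate controls were basal doxycycline-induced cells for no effect and cells given 10 µM MG132 for full effect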
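TMD8 human ABC-DLBCL cells with doxycycline-inducible IκBα–green luciferase fusion and unfused red luciferase, in 0.5% FBS medium; compounds up to 46 uM, 4 h at 37C. Green/red luminescence ratio, filter-overlap corrected, fitted to concentration-response curves.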
An asterisk follows results filed as active; [ ] = another dose, or the depositor's remark. Shown are actives, neighbours in structure and some others; about 19% of the full set was active somewhere. Unless noted, calls come from the whole dose curve; as a rule, active = well fitted curve in the direction sought with a large enough effect; inconclusive = small, poorly fitted or top-dose-only effect, or another doubt; inactive = no such curve, though single readings can be large; an effect the other way counts as inactive or inconclusive.

`CCNc1nc(NC(C)C)nc(N(C#N)CCOc2ccccc2)n1` gave TDP1 cell noCPT 23.1µM*, SW480 rerep 12.3%, DT40 TDP1 CPT 23.1µM*, IL-1B inflam inh -13.6, MCF10A rereplic 17.9% and Chronic BCR inh inconclusive.
COCCCNCCCCOc1ccccc1-c1ccccc1 was read as TDP1 cell noCPT 14.6µM*, SW480 rerep inconclusive, DT40 TDP1 CPT 20.6µM*, IL-1B inflam inh 0.0, MCF10A rereplic 3.1% and Chronic BCR inh inconclusive.
`CC(C)OCCCNC(=O)C1CCC(CNS(=O)(=O)c2ccc(Cl)cc2)CC1` (centres undefined) gave TDP1 cell noCPT -22.2%, SW480 rerep 12.4%, DT40 TDP1 CPT -20.4%, IL-1B inflam inh 11.6, MCF10A rereplic 3.8% and Chronic BCR inh 0.1%.
For CCC(C)NC(=O)CN1C(=O)C(CC)Sc2ccccc21 (centres undefined) the results were TDP1 cell noCPT 13.8%, SW480 rerep -4.3%, DT40 TDP1 CPT 4.7%, IL-1B inflam inh 13.2, MCF10A rereplic 0.7% and Chronic BCR inh 2.5%.
CC(=O)NC(C)c1cc(Cl)c2ccccc2c1O (centres undefined) was read as SW480 rerep -3.9%, MCF10A rereplic 16.4% and Chronic BCR inh -1.4%.
Screening c1csc(-c2nc(NCC3CCCO3)c3ccccc3n2)c1 (centres undefined) returned TDP1 cell noCPT inconclusive, SW480 rerep 0.5%, DT40 TDP1 CPT inconclusive, IL-1B inflam inh -90.4*, MCF10A rereplic 8.0% and Chronic BCR inh inconclusive.
`COc1ccc(-c2nnc3ccc(SC(C(C)=O)C(C)=O)nn23)cc1OC` gave TDP1 cell noCPT inconclusive, SW480 rerep 26.1%, DT40 TDP1 CPT 18.4µM*, IL-1B inflam inh 15.9, MCF10A rereplic inconclusive and Chronic BCR inh -7.3%.
`CCOc1ccccc1N(C)C(=O)c1nn(-c2ccc(C)cc2)c(=O)c2c1c1ccccc1n2C` gave TDP1 cell noCPT -12.6% and DT40 TDP1 CPT -6.0%.
`CC(C)NC(=O)c1ccc(-c2cccc(C(F)(F)F)c2)o1` gave TDP1 cell noCPT -29.2%, SW480 rerep -8.6%, DT40 TDP1 CPT 8.7%, IL-1B inflam inh -14.9, MCF10A rereplic 0.5% and Chronic BCR inh inconclusive.
For Cn1c(=O)c2c(nc(Oc3ccccc3Cl)n2Cc2ccc(C#N)cc2)n(C)c1=O the results were TDP1 cell noCPT 3.7% and DT40 TDP1 CPT -1.1%.
`CCOC(=O)CSc1nc2sc3c(c2c(=O)n1CC)CC(C)(C)OC3` gave TDP1 cell noCPT -15.4%, SW480 rerep -2.2%, DT40 TDP1 CPT 0.3%, IL-1B inflam inh 0.0, MCF10A rereplic 1.8% and Chronic BCR inh -5.5%.
CCC1Sc2ccccc2N(CC(=O)NCc2ccc(C)cc2)C1=O (centres undefined) was read as TDP1 cell noCPT 23.1µM*, DT40 TDP1 CPT inconclusive and Chronic BCR inh -1.0%.
`COc1ccc(NC(=O)Nc2cc(C)ccc2F)cc1OC` gave TDP1 cell noCPT -12.7%, SW480 rerep -3.4%, DT40 TDP1 CPT -1.7%, IL-1B inflam inh -50.6*, MCF10A rereplic -1.9% and Chronic BCR inh inconclusive.
Screening CCOc1ccc2nc(NC(=O)Cn3cnc4c3c(=O)n(C)c(=O)n4C)sc2c1 returned TDP1 cell noCPT -10.0%, SW480 rerep 1.4%, DT40 TDP1 CPT -2.3%, IL-1B inflam inh 22.6, MCF10A rereplic 0.4% and Chronic BCR inh inconclusive.
For COc1ccc(C)cc1COC(=O)c1[nH]c(C)c(C(C)=O)c1C the results were TDP1 cell noCPT 16.4µM*, SW480 rerep -0.3%, DT40 TDP1 CPT 20.6µM*, IL-1B inflam inh 34.7, MCF10A rereplic 20.4% and Chronic BCR inh inconclusive.
CCOC(=O)N1CCN(C(=O)c2oc3ccc(S(=O)(=O)N4CCCCCC4)cc3c2C)CC1 was read as TDP1 cell noCPT 13µM*, SW480 rerep -5.5%, DT40 TDP1 CPT 14.6µM*, IL-1B inflam inh -1.5, MCF10A rereplic -0.9% and Chronic BCR inh -0.3%.
`c1cc2c3c(c1)CCCN3CCC2` gave TDP1 cell noCPT -27.7% and DT40 TDP1 CPT -10.7%.
CC(=O)c1cccc(OC(=O)c2ccc3c(=O)n4c(nc3c2)CCC4)c1 was read as TDP1 cell noCPT -5.2%, SW480 rerep 1.8%, DT40 TDP1 CPT -22.3%, IL-1B inflam inh 7.2, MCF10A rereplic 3.3% and Chronic BCR inh 12.5%.
Screening CN(C)S(=O)(=O)c1ccc(C(=O)Nc2nnc(-c3ccco3)o2)cc1 returned TDP1 cell noCPT inconclusive, SW480 rerep inconclusive, DT40 TDP1 CPT 20.6µM*, IL-1B inflam inh -0.6, MCF10A rereplic inconclusive and Chronic BCR inh inconclusive.
Screening Cc1ccc(S(=O)(=O)N/N=C\c2ccc([N+](=O)[O-])o2)cc1 returned TDP1 cell noCPT 16.4µM*, SW480 rerep 16.0%, DT40 TDP1 CPT 14.6µM*, IL-1B inflam inh -60.4*, MCF10A rereplic inconclusive and Chronic BCR inh inconclusive.
`CC(=O)Nc1ccc(C(=O)N/N=C/c2ccccc2OCc2ccccc2)cc1` gave TDP1 cell noCPT 20.6µM*, SW480 rerep inconclusive, DT40 TDP1 CPT inconclusive, IL-1B inflam inh 13.1, MCF10A rereplic inconclusive and Chronic BCR inh inconclusive.
`Cc1ccc(NC(=O)C2(C)CCN2C(=O)CC(c2ccccc2)c2ccccc2)cc1` (centres undefined) gave TDP1 cell noCPT inconclusive, DT40 TDP1 CPT inconclusive and IL-1B inflam inh -15.4.
CC1CCN(c2ccc3nnc(CCC(=O)N4CCN(c5ccc(F)cc5)CC4)n3n2)CC1 was read as TDP1 cell noCPT inconclusive, SW480 rerep -8.8%, DT40 TDP1 CPT inconclusive, IL-1B inflam inh -21.6, MCF10A rereplic -0.3% and Chronic BCR inh -0.7%.
Screening Cc1cccc(Nc2ncnc3onc(-c4cccc(Cl)c4)c23)c1 returned TDP1 cell noCPT inconclusive, SW480 rerep 7.0%, DT40 TDP1 CPT 20.6µM*, IL-1B inflam inh -7.3, MCF10A rereplic -3.1% and Chronic BCR inh 23.9%.
For COc1ccc(CSc2cccc3cccnc23)cc1[N+](=O)[O-] the results were TDP1 cell noCPT 16.4µM*, SW480 rerep 0.1%, DT40 TDP1 CPT inconclusive, IL-1B inflam inh -2.9, MCF10A rereplic inconclusive and Chronic BCR inh inconclusive.
`CS(=O)(=O)N1CCN(c2ccc(NC(=O)C(c3ccccc3)c3ccccc3)cc2)CC1` gave TDP1 cell noCPT inconclusive, SW480 rerep 0.3%, DT40 TDP1 CPT -19.9%, IL-1B inflam inh -14.7, MCF10A rereplic -12.4% and Chronic BCR inh 2.5%.
Screening O=C(Nc1ccc(Cl)c(Cl)c1)c1ccncc1 returned TDP1 cell noCPT inconclusive, SW480 rerep 3.1%, DT40 TDP1 CPT -20.1%, IL-1B inflam inh 0.0, MCF10A rereplic -1.8% and Chronic BCR inh inconclusive.
